A selection: hits, their analogues and other compounds. The true share with any hit is near 8%.
Cav3 T inh: human Cav3.2 channel inhibition, primary screen; B-score at 10 µM; O95180; Cav3.2-expressing cells, Fluo-4 calcium fluorescence FDSS; active compounds read low; actives 4% (n = 100,000); AID 449739;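 active = single-dose well whose peak fluorescence ratio is a statistical outlier from its plate by either plate-standardised score or position-corrected B-score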
PostGolgi yeast: growth inhibition of a yeast mutant, post-Golgi transport screen; actives 0.9% (n = 98,000); AID 739; inhibition, % at 10 µM; post-Golgi transport phenotypic cell assay;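 note: yeast cells grown in 1536-well plates; yeast grown about 18 h at 30C before absorbance read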
PostGolgi ctrl: growth of the yeast control strain, post-Golgi counter-screen. AID 738. inhibition, % at 10 µM. actives 5% (n = 98,000). efflux-deficient yeast background strain, growth absorbance A615, 16 h
Pyk2 oligo antag: blocks oligomerization of human Pyk2 in cells. Q293 cells, Pyk2 FERM NanoBiT luminescence; active compounds read low. z-score (the deposit names both 25 µM and 10 µM). actives 0.83% (n = 99,000). AID 1347419;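 active = Z-score of -3 or lower, scaled per plate to the spread of control and sample wells; inactive = z-score above -3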;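 note: negative z-score means lost luminescence so less FERM oligomerization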
Target sequence (Q14289 whole entry, looked up): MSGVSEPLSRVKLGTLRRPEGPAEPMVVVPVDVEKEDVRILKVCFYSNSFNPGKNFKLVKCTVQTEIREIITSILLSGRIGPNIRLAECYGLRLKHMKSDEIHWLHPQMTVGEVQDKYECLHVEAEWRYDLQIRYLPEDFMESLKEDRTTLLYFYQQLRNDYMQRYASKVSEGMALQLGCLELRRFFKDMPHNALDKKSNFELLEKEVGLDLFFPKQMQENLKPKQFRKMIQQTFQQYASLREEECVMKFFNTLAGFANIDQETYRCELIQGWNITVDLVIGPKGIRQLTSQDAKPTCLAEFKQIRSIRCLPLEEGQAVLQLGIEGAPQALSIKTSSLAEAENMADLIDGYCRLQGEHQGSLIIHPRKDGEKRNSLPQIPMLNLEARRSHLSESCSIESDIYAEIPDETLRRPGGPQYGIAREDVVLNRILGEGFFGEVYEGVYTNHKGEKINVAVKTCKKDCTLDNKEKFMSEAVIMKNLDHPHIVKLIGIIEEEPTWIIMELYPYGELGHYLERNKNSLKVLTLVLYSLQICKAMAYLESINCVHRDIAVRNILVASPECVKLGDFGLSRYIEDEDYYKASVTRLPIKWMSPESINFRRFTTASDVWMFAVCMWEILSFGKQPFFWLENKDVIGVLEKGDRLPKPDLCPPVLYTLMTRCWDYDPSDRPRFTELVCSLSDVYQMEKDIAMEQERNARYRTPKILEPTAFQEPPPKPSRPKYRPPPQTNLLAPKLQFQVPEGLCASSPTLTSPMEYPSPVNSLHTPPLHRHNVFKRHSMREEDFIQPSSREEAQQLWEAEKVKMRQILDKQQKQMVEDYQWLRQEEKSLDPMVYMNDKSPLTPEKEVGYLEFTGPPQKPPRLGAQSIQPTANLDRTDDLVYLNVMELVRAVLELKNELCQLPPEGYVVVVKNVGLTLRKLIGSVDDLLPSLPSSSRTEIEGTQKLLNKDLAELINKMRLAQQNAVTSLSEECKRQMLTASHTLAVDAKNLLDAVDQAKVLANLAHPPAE
Hits are given with their value; i = inactive; nt = not tested or not shown. Cut-off read from the data, not from the text of the source, unless noted: active = inhibition above about 30%; inactive = the rest.

SMILES | Cav3 T inh | PostGolgi yeast | PostGolgi ctrl | Pyk2 oligo antag
CC1CCC(C(=O)NC(C(=O)N2CCN(c3ccccn3)CC2)C(C)C)CC1 (configuration not stated) | nt | i | i | i
CC(=O)C1=C(C)NC(SCC(=O)c2ccc(Cl)cc2)=C(C#N)C1c1ccco1 (configuration not stated) | -4.5 | i | i | i
Cc1ccc(Cl)cc1N1CCN(C(=O)CN(C2CCCCC2)S(C)(=O)=O)CC1 | -4.86 | nt | nt | i
COc1cc(/C=C\C(=O)OCn2nnc3ccccc3c2=O)cc(OC)c1OC | i | nt | nt | nt
CC1=C(C(=O)OC(C)C)C(c2ccc(F)cc2)NC(=O)N1 (configuration not stated) | i | i | i | i
c1cncc(-c2nc(NCc3ccco3)c3ccccc3n2)c1 | i | i | 57 | i
Cc1cc(C2C(C#N)=C(N)OC3=C2C(=O)CCC3)c(C)s1 (configuration not stated) | i | i | i | i
Cn1cccc1C(=O)C(=O)Nc1ccccc1 | i | i | i | i
COc1ccc(CCNC(=O)COC(=O)c2ccc(Br)o2)cc1 | -3.8 | i | i | i
CCc1ccccc1N1CSC2=C(C#N)C(c3ccccc3F)CC(=O)N2C1 (configuration not stated) | i | i | 34 | nt
COC(=O)c1cccc(NC(=O)CCCOc2cccc(C)c2)c1 | i | i | i | i
CC(C)CC(=O)N1CCN(C(=O)CCC2CCCC2)CC1 | i | i | i | i
CCCCNC(=O)C(C#N)c1nc2ccccc2nc1N1CCN(c2ccccc2F)CC1 (configuration not stated) | -7.54 | i | i | i
Cc1ccc(-c2csc3ncnc(N4CCN(C(=O)c5ccccc5)CC4)c23)cc1 | i | i | 32.1 | i
CCOC(=O)c1ccccc1NC(=O)CSc1nnc(Cc2cccn2C)n1-c1ccc(F)cc1 | -5.5 | i | i | i
COc1ccccc1CNCC(O)(c1ccc(Cl)cc1)c1ccc(Cl)cc1 | -4.5 | i | i | i
O=C(Nc1ccc2c(c1)CCC2)c1cccc(S(=O)(=O)N2CCN(c3ccccc3)CC2)c1 | -5.7 | i | i | i
CC(C)Cn1c(=O)c(C(=O)Nc2cnccn2)c(O)c2ccccc21 | nt | i | 39 | i
COc1ccc(-c2cc3ccccc3n2CC(O)Cn2nc(C)cc2C)cc1 (configuration not stated) | -6.4 | i | i | i
CCc1ccc(N2CC(C(=O)N/N=C/c3cccc([N+](=O)[O-])c3)CC2=O)cc1 (configuration not stated) | i | i | i | i
O=C(CSc1nnc(-c2cccnc2)n1Cc1ccco1)NCc1ccc2c(c1)OCO2 | i | i | i | i
CC(C)Sc1nc2c(c(=O)[nH]c(=O)n2C)n1CCc1ccccc1 | i | i | 31 | i
CCOC(=O)c1nn(-c2ccccc2)c(C#N)c1NC(=O)c1nn(CC)cc1Br | i | i | 44.3 | -3.47
COc1cccc(-c2nnc(SCC(=O)NCc3ccc4c(c3)OCO4)n2Cc2ccco2)c1 | -4.6 | i | i | i
FC(F)(F)C(Oc1nc(Nc2ccc(Cl)cc2)nc(N2CCOCC2)n1)C(F)(F)F | i | nt | nt | i
SMILES | Cav3 T inh | PostGolgi yeast | PostGolgi ctrl | Pyk2 oligo antag
CCOC(=O)c1sc(NC(=O)c2cccnc2)c(C#N)c1C | i | i | i | i
CC(=O)N1c2ccccc2C(C)(C)C2CCC(C)CC21 (configuration not stated) | -4.6 | nt | nt | i
Cc1nn(C)c(C)c1NC(=O)CN1CCC(O)(c2ccc3c(c2)OCO3)CC1 | i | i | i | i
Cc1ccc(CNC(=O)C2=NNC(=O)CC2)cc1 | nt | nt | nt | i
COc1ccc(-n2c(SCC(=O)Nc3sc4c(c3C#N)CCCC4)nnc2-c2ccccc2OC)cc1 | -6.3 | nt | nt | i
Cc1cccc(C(=O)/C=C2/c3ccccc3CC(C)(C)N2C)c1 | -4.25 | i | i | i
Cn1c2ccccc2c2c(C(=O)N3CCN(c4ccccc4)CC3)cn(C3CCCC3)c(=O)c21 | i | i | i | i
COc1ccc(NCC(=O)Nc2ccc(Cl)cc2C)c(OC)c1 | i | i | i | i
Cc1ccc(CNc2ccc3c(c2)OCO3)c(C)c1 | i | i | 39 | nt
O=C(c1ccc(S(=O)(=O)N2CCCC2)cc1)N1CCN(Cc2ccc3c(c2)OCO3)CC1 | 3.9 | i | i | i
CCN(CC(=O)Nc1c(C(=O)OC)[nH]c2ccc(Cl)cc12)c1ccc2c(c1)OCO2 | i | i | 57 | i
COCCCNC(=O)C(=O)N/N=C/c1ccc(OCC(=O)Nc2cccc(Cl)c2C)c(OC)c1 | i | i | i | i
CCc1nc(SCC(=O)c2ccc3c(c2)OCCO3)c2ccccc2n1 | i | i | 31.8 | i
COc1ccc(Br)cc1/C=N/NC(=O)CNC(=O)/C=C/c1ccccc1 | -7.6 | i | i | i
O=C1CN(C(=O)CSc2nnc(-c3ccccc3)n2Cc2ccc3c(c2)OCO3)c2ccccc2N1 | i | 38 | i | i
COc1ccc(C2CC(=O)N3CN(c4ccccc4F)CSC3=C2C#N)cc1OC (configuration not stated) | i | i | i | nt
O=C(OCc1nnc(-c2ccccc2)o1)c1ccco1 | i | i | i | i
COC(=O)Cn1c(=O)c2c(nc3n2CC(C)CN3c2ccc(C)c(C)c2)n(C)c1=O (configuration not stated) | i | nt | nt | nt
Cc1ccc(S(=O)(=O)N2CCN(CCO)CC2)cc1-c1nnc2c3ccccc3c(C)nn12 | nt | nt | nt | i
COc1ccc(NC(=O)CSc2nnc(Cc3cccn3C)n2-c2ccc(OC)cc2)cc1 | -8.1 | i | i | nt
O=C(/C=C/c1ccccc1)NCCSCc1ccccc1Cl | -5.7 | i | i | i
CCCCC1(C)OC(=O)C(=Cc2ccc(N(C)C)cc2)C(=O)O1 (configuration not stated) | i | i | 31 | i
CC1=CC(=C2C(=O)c3ccccc3C2=O)C=C(C)N1Cc1ccco1 | nt | i | 37 | nt
COc1cc(NS(=O)(=O)c2ccc(Br)s2)cc(OC)c1 | -5.75 | i | i | i
CCN(CC(=O)Nc1cccc(OC)c1)C(=O)c1ccc(C)s1 | i | i | i | i
SMILES | Cav3 T inh | PostGolgi yeast | PostGolgi ctrl | Pyk2 oligo antag
CS(=O)(=O)N1CCCC(C(=O)NCc2ccc(F)cc2Cl)C1 (configuration not stated) | i | i | i | i
COc1ccc(OCC(O)Cn2c(=N)n(Cc3ccccc3)c3ccccc32)cc1 (configuration not stated) | nt | i | i | i
Cc1ccc(C)c(N2CCN(C(=O)CNS(=O)(=O)c3cccs3)CC2)c1 | i | i | i | i
COc1ccc([C@H]2/C=C\CN(C(=O)C3CC3)[C@@H](C)C(=O)N2Cc2ccc(F)cc2)cc1 | i | nt | nt | nt
O=C(CSc1nnnn1-c1ccc(Cl)cc1)N1CCc2ccccc2C1 | i | i | 38 | i
CSC1=NC2C(N1)N(C)C(=O)N2C (configuration not stated) | i | i | i | i

Screens: PubChem BioAssay, several laboratories
